This note sets out measurements from PubChem BioAssay AID504682 (Southern Research Specialized Biocontainment Screening …, 2011).

Results with a measured potency or affinity are listed apart. Activity calls are given as the source filed them. How the calls were made is not given here.

The nature of the assay: cytotoxicity control, cell-based, set 2 (AID 504682). Conditions: HepG2 cytotoxicity; series mostly up to 50 µM; viability: at the top concentration.
The viability is a read-out of living cells in per cent, often relative to untreated cells. For `COC(=O)CCc1nc2c(C#N)c(-c3ccc(Cl)cc3)ccn2n1`, the “viability” value was 98.8% (inactive).

`Cc1nc(SCC(N)=O)[nH]c(=O)c1C`: the “viability” value is 99.5% (inactive).

Regarding `Cc1ccc(NC(=O)COC(=O)CCc2c[nH]c3ccccc23)cc1[N+](=O)[O-]`, the “viability” value is 97.8% (inactive).

For `COC(=O)C1CC(=O)N(c2ccc(OCc3ccccc3Cl)cc2)C1` (centres undefined), the “viability” value was 96.1% (inactive).

With `Cc1cc(=O)[nH]c(=S)[nH]1`, the “viability” value was 101% (inactive).

Consider `CCn1c2ccccc2c2cc(NC(=O)CSc3nc(C)cc(=O)[nH]3)ccc21`, for which the “viability” value was 83.2% (inactive).

Turning to `Cc1ccc(NC(=O)C2C3/C=C\CCCCC32)cc1C` (centres undefined), the “viability” value is 101% (inactive).

`Cc1nc(SCC(=O)N(C)c2ccccc2)[nH]c(=O)c1C`: the “viability” value is 108% (inactive).

Regarding `O=C(CSc1nccc(=O)[nH]1)Nc1ccc(N2CCOCC2)cc1`, the “viability” value was 90% (inactive).

Take `O=C(CSc1nc2ccccc2c(=O)[nH]1)NC1CCCCC1`: the “viability” value is 103% (inactive).

In the case of `O=C(CSc1ccccn1)NC1CCCCC1`, the “viability” value was 121% (inactive).

In the case of `CCOC(=O)COn1c2c(c3c4no[n+]([O-])c4ccc31)CCCC2`, the “viability” value was 90.6% (inactive).

As for `CCOC1OC(=O)C(Cl)=C1Nc1ccccc1C` (centres undefined), the “viability” value is 95.3% (inactive).

For the compound `CCOC(=O)C(C)Sc1ncnc2c1nnn2-c1ccc(F)cc1` (centres undefined), the “viability” value is 88.7% (inactive).

Turning to `Cc1nc(SCC(=O)NC2CCCCC2)[nH]c(=O)c1C`, the “viability” value is 101% (inactive).

Regarding `O=C(CSc1nccc(=O)[nH]1)Nc1ccc(Oc2ccccc2)cc1`, the “viability” value is 96.8% (inactive).

As for `Cc1c[nH]c(=S)[nH]c1=O`, the “viability” value was 105% (inactive).

On to `CN(C(=O)CSc1nc2ccccc2c(=O)[nH]1)C1CCCCC1`, for which the “viability” value was 88.6% (inactive).

`O=C(CSc1ncccn1)NC1CCCCC1`: the “viability” value was 91.5% (inactive).
